Data on 15 molecules can be found in PubChem BioAssay AID651592 (Sanford-Burnham Center for Chemical Genomics, 2012).

SMILES strings stand for the structures. Activity calls are given as the source filed them.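 The calls were made as follows: active = NF-kB reporter IC50 at most 10 µM, IL-8 IC50 within fivefold of it with bacterial filtrate but not with TNF-alpha; inactive = the rest.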

The test in a line: inhibitors of NFkB activation in CF airway cells, SAR follow-up, KKLEB cells, panel, IL8 HTRF, NFkB-GFP (AID 651592).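 Also: immortalized cystic fibrosis airway epithelial KKLEB cells with an NF-kB GFP reporter.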 As to conditions: PAF/TNFa-induced NFkB-GFP / IL8 HTRF, CF-PAF assay, mean of runs. For orientation: Time-resolved FRET reads energy transfer from a long-lived donor to a nearby acceptor.
As for `O=C(Nc1ccc(N2CCN(C(=O)c3ccccc3)CC2)cc1)c1ccccn1`, the result was inactive.

In the case of `O=C(Nc1ccc(N2CCN(C(=O)c3ccccc3)CC2)cc1)c1ccccc1`, the outcome was inactive. Under `O=C(Nc1ccc(N2CCN(C(=O)c3ccccc3F)CC2)cc1)c1ccccn1` stands “inactive”; under `CCOc1ccc(NCc2cc3c(C(C)(C)C)nn(-c4ccc(Cl)cc4)c3[nH]c2=O)cc1`, “inactive”; under `O=C(Nc1ccc(N2CCN(C(=O)c3ccccc3Cl)CC2)cc1)c1cncc(Br)c1`, “active”. Under `O=C(Nc1ccc(N2CCN(C(=O)c3ccc(F)cc3)CC2)cc1)c1cccnc1` stands “inactive”; under `CCOc1ccc(NCc2cc3c(C(C)(C)C)nn(-c4ccccc4)c3[nH]c2=O)cc1`, “inactive”. `O=C(Nc1ccc(N2CCN(C(=O)c3ccccc3)CC2)cc1)c1cncc(Br)c1`: the call was active. Under `O=C(Nc1ccc(N2CCN(C(=O)c3ccccc3F)CC2)cc1)c1ccncc1` stands “inactive”; under `CCOc1ccc(NCc2cc3c(-c4ccc(OC)c(OC)c4)nn(-c4ccccc4)c3[nH]c2=O)cc1`, “inactive”. Under `O=C(Nc1ccc(N2CCN(C(=O)c3ccccc3Cl)CC2)cc1)c1cccnc1` stands “inactive”; under `O=C(Nc1ccc(N2CCN(C(=O)c3ccc(F)cc3)CC2)cc1)c1cc(Br)cc(Br)c1`, “inactive”.

Regarding `O=C(Nc1ccc(N2CCN(C(=O)c3ccc(F)cc3)CC2)cc1)c1ccccn1`, the molecule was classed as inactive. Under `CCOc1ccc(NCc2cc3c(-c4ccc(F)cc4)nn(-c4ccccc4)c3[nH]c2=O)cc1` stands “active”. Consider `Cc1ccc(NCc2cc3c(C(C)(C)C)nn(-c4ccccc4)c3[nH]c2=O)cc1`, for which the result was inactive.
